Measurements published in PubChem BioAssay AID588493 (Sanford-Burnham Center for Chemical Genomics, 2011).
Values joined by “and” are separate entries in the source; they are usually repeats but may differ in a detail not shown here. Identical values can stand only once. Out of some 360,000 compounds screened, about 2,100 (0.58%) were called active.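 The calls were made as follows: active = inhibition at 20 µM, scaled to each plate's controls, above about 33% (limit read from the data); inactive = the rest.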 Many of the other results were omitted from the sample, so actives are more common in it than they were.

target: 26S proteasome non-ATPase regulatory subunit 14 (Homo sapiens) (UniProt O00487); assay: Rpn11 (PSMD14) deubiquitinase inhibitors, primary screen, biochemical, fluorescence polarization, uHTS (AID 588493); settings: human 26S proteasome, Ub4-pepOG fluorescence polarization; at 20 µM; active compounds read high; 20S core pre-blocked with epoxomicin
Sequence (O00487 whole entry, looked up): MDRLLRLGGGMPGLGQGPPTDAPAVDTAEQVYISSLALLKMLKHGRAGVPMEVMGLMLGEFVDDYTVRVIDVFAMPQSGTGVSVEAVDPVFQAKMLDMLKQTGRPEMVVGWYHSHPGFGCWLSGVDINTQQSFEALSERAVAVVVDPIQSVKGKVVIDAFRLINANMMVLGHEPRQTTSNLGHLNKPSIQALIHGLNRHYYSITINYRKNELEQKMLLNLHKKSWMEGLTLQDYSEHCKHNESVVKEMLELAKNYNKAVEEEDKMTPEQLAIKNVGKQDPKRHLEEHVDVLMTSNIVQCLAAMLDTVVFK

SMILES	inhibition
CCCCN(C(=O)C1CCC1)c1c(N)n(Cc2ccccc2)c(=O)[nH]c1=O	-10.9% (inactive)
CC(=O)CSc1nc(CCc2ccccc2)c(C#N)c(=O)[nH]1	-4.6% (inactive)
Cn1c(C(=O)N2CCC(C(N)=O)CC2)cc2c(=O)n(C)c3ccccc3c21	-3.7% (inactive)
CCc1ccc(NC(=O)CS(=O)CC(=O)NCCCc2ccccc2)cc1 (stereo unspecified)	43.6% (active)
COc1ccc(CNC(=O)C(C)n2nc(C)c3c(C)n(-c4ccccc4)nc3c2=O)c(OC)c1 (stereo unspecified)	0% (inactive)
COC(=O)c1ccc(CNC(=O)c2ccc3oc(C(C)C)nc3c2)cc1	-13.2% (inactive)
COc1ccc(C(CC(=O)Nc2ccc(C)cc2)NC(=O)C(F)(F)F)cc1 (stereo unspecified)	-7.5% (inactive)
CCCCC(C(=O)NC(C)(C)C)N(Cc1ccccc1)C(=O)c1snc(C(N)=O)c1N (stereo unspecified)	-1.4% (inactive)
CC(=O)n1cc([C@H]2C=C(C(=O)N3CCOCC3)O[C@@H](OCc3ccc(CO)cc3)C2)c2ccccc21	3.9% (inactive)
Cc1c(OC(C)C(=O)N[C@@H](Cc2ccccc2)C(=O)O)ccc2c3c(c(=O)oc12)CCCC3 (stereo partly specified)	-4.9% (inactive)
COCCCNC(=O)Cn1c(=O)n(Cc2ccccc2Cl)c(=O)c2cc(OC)c(OC)cc21	-0.4% (inactive)
Cc1cc(/C=N/NC(=O)CC2(C)OCCO2)c(C)n1-c1ccc(Cl)c(Cl)c1	4.1% (inactive)
CCOc1ccc(-n2c(SCC(=O)Nc3cc(C(=O)O)ccc3Cl)nc3ccccc3c2=O)cc1	2.7% (inactive)
O=C(CN1C(=O)CC(c2ccccc2)S(=O)(=O)c2ccccc21)NC1CCCC1 (stereo unspecified)	-1.6% (inactive)
Cc1nc2ccccc2n1C(=O)N1CCOCC1	58.5% (active)
Cc1nc(N)sc1N=Nc1c(C)n(C)n(-c2ccccc2)c1=O	8.3% (inactive)
Cc1ccc(NC(=O)CN2CCc3ccccc3C2)cc1	90.1% (active)
N#CC(C(=O)c1ccc(S(=O)(=O)N2CCCCCC2)cc1)c1nc2ccccc2[nH]1 (stereo unspecified)	13.9% (inactive)
Cc1ccc(C2CCN(C(=S)Nc3cccc(Cl)c3)C2)cc1 (stereo unspecified)	-2.1% (inactive)
Cc1nnc(SCc2nc3ccccc3nc2C)s1	-1.4% (inactive)
O=C(NCc1ccco1)C1CCCN(S(=O)(=O)c2cnc[nH]2)C1 (stereo unspecified)	-5.5% (inactive)
COc1ccc(CNC(=O)c2nnn(CC(=O)Nc3cc(C)cc(C)c3)c2N)cc1	58.1% (active)
Cc1ccc(NC(=O)CN(C)Cc2ccc(F)cc2)c([N+](=O)[O-])c1	-8.1% (inactive)

SMILES	inhibition
CC(C)C1N=C2c3ccccc3N=C(SCC(=O)c3ccc(O)c(O)c3)N2C1=O (stereo unspecified)	-6.6% (inactive)
CCOc1ccc(C(=O)Nc2ccc(S(=O)(=O)NCC3CCCO3)cc2)cc1OCC (stereo unspecified)	-3.2% (inactive)
Oc1ccc(/C=N/Nc2nc(-c3ccccc3F)nc3ccccc23)c(O)c1	43.1% (active)
CC(=O)c1sc(N)nc1C	-7.7% (inactive) and -13.1% (inactive)
O=C(Nc1c[nH]c(=O)[nH]c1=O)OCc1ccccc1	-11.5% (inactive)
CCn1c(-c2cc(OC)ccc2OC)csc1=Nc1c(C)n(C)n(-c2ccccc2)c1=O	1.2% (inactive)
COc1ccc(CN2[C@@H](CC(=O)O)c3cc(F)ccc3S2(=O)=O)cc1	-5.9% (inactive)
O=C(Nc1ccc(-c2cscn2)cc1)C1CCCN(Cc2ccc(CO)o2)C1 (stereo unspecified)	-1.3% (inactive)
CCOC(=O)C1(CC2CCCCO2)CCN(Cc2nc(-c3cccs3)oc2C)CC1 (stereo unspecified)	4% (inactive)
CCOc1ccc(NC(=O)c2ccc(NC(=O)COC(=O)c3ccc(NC(=O)CC#N)cc3)cc2)cc1	128% (active)
Cc1ccc(NC(=O)Cn2c(C)csc2=O)cc1	-0.6% (inactive)
CC1Cc2ccccc2N1S(=O)(=O)c1cccc(C(=O)NCC(c2ccco2)N2CCCC2)c1 (stereo unspecified)	5.2% (inactive)
CCC/C=C(\CCC)C(NC(=O)Cc1ccccc1)c1ccc(C(=O)OC)cc1 (stereo unspecified)	40.7% (active)
CC(C)=CCN1CCN(CCCc2ccccc2)CC1CCO (stereo unspecified)	-5% (inactive)
CCOc1ccc(-n2c(O)c(/C=N/Nc3nnc(C)c(=O)[nH]3)c3ccccc3c2=O)cc1	36.2% (active)
CCOC(=O)N1CCC(NC(=O)C(NS(=O)(=O)c2ccc3c(c2)CCN3C(=O)CC)C(C)C)CC1 (stereo unspecified)	46.5% (active)
O=C(OCc1cc2ccccc2[nH]c1=O)c1cccnc1	93.5% (active)
O=C(Nc1ccc(N2CCN(C(=O)C3CC3)CC2)cc1)c1cccs1	0.2% (inactive)
CCOC(=O)C(=O)Nc1nc(-c2ccccc2)c(CC)s1	3.6% (inactive)
C=CCn1c(-c2ccccc2OCC)n[nH]c1=S	-4.4% (inactive)
CCN1C(=O)[C@@H]2[C@@H](c3ccc(-c4ccccc4)cc3)N3CCCC[C@@]3(C(=O)OC)[C@@H]2C1=O	7% (inactive)
C#CCNc1nc(C(C)C)nc2c1nnn2Cc1ccccc1F	-3.7% (inactive)
CS(=O)(=O)c1ccc(C(=O)OCC(=O)NNC(=O)COc2ccc(Cl)cc2)cc1	22.5% (inactive)

SMILES	inhibition
COc1cc(CN(C)Cc2nc3cc(C(F)(F)F)ccc3c(=O)[nH]2)ccc1OC(F)F	5% (inactive)
CCOc1ccc2oc(C(=O)N(CC)CC(=O)Nc3ccc(NC(C)=O)cc3)c(C)c2c1	8.2% (inactive)
O=C(c1cc(-c2ccc(Cl)s2)nc2ccccc12)N1CCOCC1	-0.8% (inactive)
Cc1cc(/C=N/Nc2ccc([N+](=O)[O-])cn2)c(C)n1-c1cccc(C(=O)O)c1	49% (active)
COc1ccccc1-c1n[nH]c2c1[C@H](C)CC[C@H]2C(C)C	0.4% (inactive)
CC(=O)Nc1ccc(NC(=O)CSCc2cnn(-c3ccccc3)c2-n2cccc2)cc1	-1.2% (inactive)
CC1(c2ccccc2)NC(=O)N(CC(=O)N2CC(=O)Nc3ccccc32)C1=O (stereo unspecified)	-0.8% (inactive)
Cc1ccc(CCNC(=O)CN2C(=O)CSc3ccc(S(=O)(=O)N4CCOCC4)cc32)cc1	-1.8% (inactive)
COc1cc(/C=N/NC(=O)c2cccnc2)ccc1OC(=O)c1cccc(Br)c1	-13.5% (inactive)
O=C(OCc1cc(Cl)ccc1OC(F)F)c1cccnc1	9.5% (inactive)
COC(=O)c1ccc(C(NC(=O)OCc2ccccc2)/C(F)=C/[C@@H](C)C(=O)O)cc1 (stereo partly specified)	-4.9% (inactive)
O=C1c2ccccc2S(=O)(=O)c2cc(N3CCN(c4ccccn4)CC3)ccc21	40.2% (inactive)
CCOC(=O)c1cc(-c2sc(NC(=O)c3ccccc3)nc2C)n(Cc2ccccc2)n1	5.8% (inactive)
Cc1ccc2cc(C#N)c(NCCNC(=S)NCCCN3CCOCC3)nc2c1	50.7% (active)
C=CCn1c(SCC(=O)NCc2ccccc2)nnc1-c1cc(Br)ccc1O	37.3% (active)
Cc1ccc(OCC(=O)NCCCNC(=O)c2cccnc2)cc1C	0.1% (inactive)
COc1ccc(C2N=C(N)N=C(N)N2c2ccccc2)cc1OC (stereo unspecified)	6% (inactive)
CCNC(=O)C1(C)CCCN(Cc2noc(-c3ccccc3OC)n2)C1 (stereo unspecified)	2.1% (inactive)
COc1ccc(/C=C(\C#N)C(=O)NCCCn2ccnc2)cc1	-1.5% (inactive)
O=C1NC(Nc2nc3ccccc3s2)(C(F)(F)F)C(=O)N1C1CCCCC1 (stereo unspecified)	3.6% (inactive)
C=CC(=O)Nc1ccc(Nc2ccnc(Nc3ccc(N4CCN(C)CC4)cc3)n2)cc1	66.1% (active)
c1csc(-c2nnc(COc3ccc4c(c3)OCO4)o2)c1	-8.5% (inactive)
COc1ccc(NC(=O)c2cn(-c3ccccc3)nc2SC)cc1	4.3% (inactive)

SMILES	inhibition
C/C(=N/Nc1nc(-c2ccccc2)c(CC(=O)O)s1)c1ccccc1	57.8% (active)
O=S(=O)(c1cccc(S(=O)(=O)N2CCC(n3nnc4ccccc43)CC2)c1)N1CCCCC1	4.9% (inactive)
CC(C)(C)c1ccc(C(=O)NCc2ccco2)cc1	0.7% (inactive)
Cn1cnnc1SCC(=O)Nc1ccc(N2CCOCC2)cc1	7.5% (inactive)
COc1ccc(Cl)cc1NC(=O)COC(=O)c1ccc(Br)o1	-3.1% (inactive)
CC1(C)C(C=C(Cl)Cl)C1C(=O)N(Cc1ccc(Cl)cc1)C1CCS(=O)(=O)C1 (stereo unspecified)	-6.8% (inactive)
CN(C(=O)c1c(Cl)cnn1C)C12CC3CC(CC(C3)C1)C2	0.7% (inactive)
Cc1ccc(Nc2nc(Cl)c(C=O)s2)cc1	108% (active)
O=C(NCc1ccco1)C1CCCN(S(=O)(=O)c2ccccc2)C1 (stereo unspecified)	-4.7% (inactive)
CCCc1nc(-c2cc3cc(C)ccc3[nH]c2=O)no1	-0.2% (inactive)
CC(C)Cn1c(CCC(=O)O)ccc1-c1cccs1	39.7% (active)
O=C(OCC(=O)N1CCOCC1)c1ccc(N2CCOCC2)c([N+](=O)[O-])c1	1.7% (inactive)
CSc1ncnc2c1ncn2CCCNCC(C)c1ccccc1 (stereo unspecified)	-1.5% (inactive)
COc1ccc(Cl)cc1NC(=O)CCS(=O)(=O)c1ccc(Br)cc1	80.4% (active)
N#Cc1ccc(C(=O)Nc2cccc3cccnc23)c(F)c1	102% (active)
COc1ccc(CCNC(=O)COc2cc(C)cc3oc(=O)c(C)c(C)c23)cc1OC	0% (inactive)
O=C(Cc1ccccc1)NNC(=O)C1CCN(c2ncccn2)CC1	-1.3% (inactive)
Cc1ccc(S(=O)(=O)N2CCCC2C(=O)OCc2nc3sc(C)c(C)c3c(=O)[nH]2)cc1 (stereo unspecified)	-0.8% (inactive)
Nc1nonc1-n1nnc(C(=O)N/N=C/c2cc(Br)ccc2O)c1CSC1=NCCS1	43.6% (active)
CC(=O)Oc1cc2c(C(=O)NCCN3CCOCC3)c(C)oc2c2ccccc12	-0.1% (inactive)
N#CCC(=O)Nc1ccc(C(=O)OCC(=O)Nc2sc3c(c2C#N)CCCC3)cc1	39.6% (inactive)
Cc1ccc2[nH]c(=O)c(COC(=O)c3ccccn3)cc2c1	-5.9% (inactive)
